# Only some compounds are listed: those with a hit (about 8.1% of all), similar ones and a draw of the others.
# NOMO-1 viab – STK33 inhibitor candidate reducing NOMO-1 cell viability. AID 2330. NOMO-1 AML viability, CellTiter-Glo luminescence, 72 h. 37,000 tested, 7.5% active. inhibition, % (test concentration not listed); in the data active = inhibition above about 80%; inconclusive = no clear call, values can overlap the other calls
# Shh pathway inh – Sonic Hedgehog pathway inhibition; Shh-LIGHT2 Gli-luciferase reporter, 30 h; inhibition, % (concentration not given with the values); 22,000 tested, 2.1% active;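 active = mean inhibition across valid replicates above about 65%, limit read from the data; inconclusive = mean under the limit, yet half or more replicates past it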;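 note: pathway switched on by Shh-conditioned medium diluted 1 in 25 in low serum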
# MITF inh – MITF inhibition | TRPM1 promoter luciferase, luminescence, 24 h | inhibition, % (test concentration not listed) | 37,000 tested, 0.28% active | AID 2240; in the data active = inhibition above about 85%; inconclusive = no clear call, values can overlap the other calls; inactive = below about 68%;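 note: human melanocyte line stably carrying TRPM1 promoter luciferase reporter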
# Numbers stand for hits; i = inactive; ? = inconclusive; nt = no result shown.
SMILES,NOMO-1 viab,Shh pathway inh,MITF inh
C[C@H](CO)N1C[C@H](C)[C@@H](CN(C)S(=O)(=O)c2ccc(Cl)cc2)Oc2c(NC(=O)c3nc4ccccc4s3)cccc2C1=O,117,i,i
CC1(C)CC[C@]2(C(=O)O[C@@H]3O[C@H](CO)[C@@H](O)[C@H](O)[C@H]3O)CC[C@]3(C)C(=CCC4[C@@]5(C)C[C@@H](O)[C@H](O)[C@](C)(CO)C5CC[C@]43C)C2[C@@H]1O (some centres undefined),120,i,i
C[C@H]1CN([C@@H](C)CO)C(=O)Cc2cc(NS(=O)(=O)c3ccc(F)cc3)ccc2O[C@@H]1CN(C)CC1CCCCC1,123.2,i,i
N#CCC(=O)NCc1cccs1,i,i,i
COc1cc2cc(Oc3ccc4ccc(=O)oc4c3)c(=O)oc2cc1OC1OC(COC(=O)CC(C)(O)CC(=O)O)C(O)C(O)C1O (centres undefined),i,i,i
COc1ccc(OC)c(S(=O)(=O)ON2C(=O)c3ccccc3C2=O)c1,119.1,nt,i
C/C=C(\C)C(=O)OC1CCC(=O)OC1/C=C/C(O)C(C)O (centres undefined),i,i,i
Cc1cc(NCn2ncc3ccccc3c2=O)ccc1Br,i,i,i
CS(=O)(=O)N(CC(=O)Nc1ccc(F)c(F)c1)c1ccccc1Br,i,nt,i
COc1ccc(S(=O)(=O)N(C)C[C@@H]2Oc3c(NC(=O)Nc4ccc(F)cc4)cccc3C(=O)N([C@@H](C)CO)C[C@@H]2C)cc1,i,85.6,i
C[C@@H]1CCCCO[C@@H](CN(C)CC2CCCCC2)[C@@H](C)CN([C@H](C)CO)C(=O)c2cc(NC(=O)Nc3ccc(C(F)(F)F)cc3)ccc2O1,117,nt,i
CC(=O)O[C@@H]1CC2C(C)(C)CCC[C@]2(C)C2CC[C@]3(C)C(=CC(=O)O[C@H]3c3ccoc3)[C@@]21C (some centres undefined),99,i,i
Cc1cccc(C(=O)NN(c2ccccc2)c2ccccc2)c1,i,95,i
CC1CCC2C(C)(C)C(=O)CC[C@]2(C)C12Cc1c(O)cc3c(c1O2)CN(C(CCC(=O)O)C(=O)O)C3=O (some centres undefined),i,i,i
O=C1C=CC(O)(/C=C/C(=O)O[C@@H]2[C@@H](O)[C@H](Oc3ccc(O)cc3)O[C@H](CO)[C@H]2O)C=C1,i,i,i
O=C(CSc1ncn[nH]1)Nc1ccc(-c2nc3ccccc3s2)cc1,i,nt,i
C[C@H](CO)N1C[C@H](C)[C@@H](CN(C)Cc2ccc(Oc3ccccc3)cc2)Oc2c(NC(=O)Nc3cccc4ccccc34)cccc2C1=O,?,i,i
COc1ccc(NC(=O)Nc2ccc3c(c2)C(=O)N([C@@H](C)CO)C[C@@H](C)[C@@H](CN(C)Cc2ccc(C(F)(F)F)cc2)O3)cc1,?,nt,i
CCN(CC(=O)Nc1cc([N+](=O)[O-])ccc1C)S(=O)(=O)c1ccc2ccccc2c1,i,nt,i
O=C(CCSc1nnnn1-c1ccccc1)Nc1ccc(Cl)cc1,i,nt,i
O=C(Oc1ccc(C=Nc2ccc(F)cc2)cc1)c1cccs1,i,i,i
Cc1ccc(Cl)cc1NC(=O)CSc1nnc(-c2ccc([N+](=O)[O-])cc2)n1-c1ccccc1,i,nt,i
CC1(C)C=Cc2c(c3occc3c3oc(-c4ccccc4)cc(=O)c23)O1,94.8,i,i
C[C@@H]1CN([C@@H](C)CO)C(=O)c2cccc(NC(=O)c3nc4ccccc4s3)c2O[C@@H]1CN(C)C(=O)NC1CCCCC1,?,i,i
O=c1c(-c2ccccc2)c(O)cc(-c2ccc(F)cc2)n1-c1ccccc1,i,nt,i
SMILES,NOMO-1 viab,Shh pathway inh,MITF inh
Cc1ccc(C(=O)CC2(O)C(=O)N(Cc3cccc4ccccc34)c3ccccc32)cc1 (centres undefined),i,nt,i
C[C@H](CO)N1C[C@H](C)[C@@H](CN(C)Cc2ccc(C(=O)O)cc2)Oc2ccc(NC(=O)Nc3ccc(C(F)(F)F)cc3)cc2C1=O,i,nt,i
C[C@@H]1CN([C@H](C)CO)C(=O)c2cc(NC(=O)NC3CCCCC3)ccc2O[C@@H]1CN(C)Cc1ccc(-c2ccccc2)cc1,87,i,i
COc1ccc(C(=O)CC2(O)C(=O)N(Cc3ccccc3Cl)c3ccc(Cl)cc32)cc1OC (centres undefined),90,nt,i
C[C@H]1CN([C@@H](C)CO)C(=O)Cc2cc(N(C)C)ccc2O[C@H]1CN(C)Cc1ccc(Oc2ccccc2)cc1,i,i,i
CCn1c2ccccc2c2cc(NS(=O)(=O)c3ccccc3)ccc21,136.4,nt,i
COC(=O)c1cccc(NC(=O)C(C)Oc2ccc3c(C)cc(=O)oc3c2)c1 (centres undefined),i,nt,i
O=C(O)CCN1C(=O)C2C3c4ccccc4C(c4ccccc43)C2C1=O (centres undefined),i,i,i
COC(=O)c1ccc(Cl)c(NC(=O)CSc2nc(-c3ccccc3)cc(C(F)(F)F)n2)c1,113,nt,i
O=c1cc(-c2ccc(O)cc2)oc2cc(O)cc(O)c12,i,i,i
Cc1c(Cl)cccc1NC(=O)COc1ccc(C(=O)Nc2cccc(C(F)(F)F)c2)cc1,i,nt,i
CCCSc1nc(NCCO)c2c3c(sc2n1)COC(C)(CC)C3 (centres undefined),i,nt,i
CCc1cccc(C(C)C)c1NS(=O)(=O)c1ccc(C)cc1,i,i,i
C[C@H]1CN([C@@H](C)CO)C(=O)c2cc(NC(=O)C3CCCCC3)ccc2O[C@H]1CN(C)Cc1ccc(C(=O)Nc2ccccc2N)cc1,110.4,nt,i
Clc1ccc(COc2ccccc2CNc2ncn[nH]2)c(Cl)c1,i,nt,i
C[C@H]1CN([C@@H](C)CO)C(=O)c2cc(NC(=O)Nc3ccc(F)cc3)ccc2O[C@@H]1CN(C)S(=O)(=O)c1cccs1,i,i,i
Oc1ccc2c(c1O)OCC1c3cc4c(cc3OC21)OCO4 (centres undefined),105.2,i,i
CC(C)CNP(=O)(OC1CC(C)CCC1C(C)C)c1ccccc1 (centres undefined),i,i,i
C[C@@H]1CN([C@H](C)CO)C(=O)Cc2cc(NS(=O)(=O)c3cccs3)ccc2O[C@H]1CN(C)Cc1ccc(C(=O)Nc2ccccc2N)cc1,i,nt,i
CC1(C)CC[C@]2(C(=O)O)CC[C@]3(C)C(=CCC4[C@@]5(C)CC[C@H](O[C@@H]6O[C@H](C(=O)O)[C@@H](O[C@@H]7O[C@H](CO)[C@@H](O)[C@H](O)[C@H]7O)[C@H](O)[C@H]6O[C@@H]6O[C@H](CO)[C@@H](O)[C@H](O)[C@H]6O)C(C)(C)C5CC[C@]43C)C2C1 (some centres undefined),i,i,i
Cc1ccc(S(=O)(=O)N(C)C[C@H]2Oc3c(NC(=O)Nc4ccc5c(c4)OCO5)cccc3C(=O)N([C@@H](C)CO)C[C@H]2C)cc1,i,i,i
C[C@@H]1CN([C@H](C)CO)C(=O)c2cc(NC(=O)Nc3ccc4c(c3)OCO4)ccc2O[C@H]1CN(C)Cc1ccc(Oc2ccccc2)cc1,i,nt,i
COc1ccc(S(=O)(=O)Nc2cccc3c2O[C@H](CN(C)Cc2ccc(C(=O)Nc4ccccc4N)cc2)[C@@H](C)CN([C@H](C)CO)C3=O)cc1,i,nt,i
Cc1ccc(OCCSc2n[nH]c3nc4ccccc4n23)cc1,i,nt,i
